Laboratory results published in ChEMBL document CHEMBL3988442, “University of Dundee, Small-Polar-MMV Screening Library” (2021).
For some assays here: Entries with a potency or affinity are not part of this list.

Legend:
Set-up in all cases: scale not given: direction of the effect not stated beside the values
[1] = molecular target: Protein translocase subunit SecA (Escherichia coli (strain K12)) (UniProt P10408); experiment: Assay to Identify E. coli SecA ATPase Inhibitors; format: functional; settings: 30 µM
Sequence of Protein translocase subunit SecA (Escherichia coli (strain K12)) (P10408 whole entry): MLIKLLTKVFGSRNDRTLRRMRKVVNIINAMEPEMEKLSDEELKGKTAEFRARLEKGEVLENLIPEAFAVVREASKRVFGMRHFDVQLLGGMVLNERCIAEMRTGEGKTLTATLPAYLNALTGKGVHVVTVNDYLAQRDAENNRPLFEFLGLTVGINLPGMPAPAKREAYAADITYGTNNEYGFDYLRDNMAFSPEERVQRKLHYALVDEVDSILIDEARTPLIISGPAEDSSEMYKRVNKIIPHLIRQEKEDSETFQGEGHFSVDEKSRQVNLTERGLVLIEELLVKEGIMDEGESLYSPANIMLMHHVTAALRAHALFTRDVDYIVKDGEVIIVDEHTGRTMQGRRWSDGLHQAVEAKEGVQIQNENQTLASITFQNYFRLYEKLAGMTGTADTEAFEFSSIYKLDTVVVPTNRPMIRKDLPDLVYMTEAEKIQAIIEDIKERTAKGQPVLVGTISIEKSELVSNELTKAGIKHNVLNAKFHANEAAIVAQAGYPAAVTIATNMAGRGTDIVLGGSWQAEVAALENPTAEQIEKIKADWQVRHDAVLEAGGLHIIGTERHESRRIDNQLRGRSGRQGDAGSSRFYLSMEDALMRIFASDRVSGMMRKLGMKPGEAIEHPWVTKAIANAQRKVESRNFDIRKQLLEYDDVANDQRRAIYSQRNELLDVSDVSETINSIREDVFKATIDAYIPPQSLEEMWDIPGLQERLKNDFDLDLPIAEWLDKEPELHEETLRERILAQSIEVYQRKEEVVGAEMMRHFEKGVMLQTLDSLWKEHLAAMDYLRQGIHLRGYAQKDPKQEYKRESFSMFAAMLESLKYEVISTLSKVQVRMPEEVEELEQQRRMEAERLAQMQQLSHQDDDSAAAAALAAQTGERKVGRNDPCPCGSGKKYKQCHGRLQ

[2] = molecular target: T1, Ubiquitin-activating enzyme e1, putative (Leishmania donovani (strain BPK282A1)) (UniProt E9BSI1); experiment: Leishmania donovani Ubiquitin Activating Enzyme (LdE1); format: functional; settings: 30 µM
T1 sequence (whole entry): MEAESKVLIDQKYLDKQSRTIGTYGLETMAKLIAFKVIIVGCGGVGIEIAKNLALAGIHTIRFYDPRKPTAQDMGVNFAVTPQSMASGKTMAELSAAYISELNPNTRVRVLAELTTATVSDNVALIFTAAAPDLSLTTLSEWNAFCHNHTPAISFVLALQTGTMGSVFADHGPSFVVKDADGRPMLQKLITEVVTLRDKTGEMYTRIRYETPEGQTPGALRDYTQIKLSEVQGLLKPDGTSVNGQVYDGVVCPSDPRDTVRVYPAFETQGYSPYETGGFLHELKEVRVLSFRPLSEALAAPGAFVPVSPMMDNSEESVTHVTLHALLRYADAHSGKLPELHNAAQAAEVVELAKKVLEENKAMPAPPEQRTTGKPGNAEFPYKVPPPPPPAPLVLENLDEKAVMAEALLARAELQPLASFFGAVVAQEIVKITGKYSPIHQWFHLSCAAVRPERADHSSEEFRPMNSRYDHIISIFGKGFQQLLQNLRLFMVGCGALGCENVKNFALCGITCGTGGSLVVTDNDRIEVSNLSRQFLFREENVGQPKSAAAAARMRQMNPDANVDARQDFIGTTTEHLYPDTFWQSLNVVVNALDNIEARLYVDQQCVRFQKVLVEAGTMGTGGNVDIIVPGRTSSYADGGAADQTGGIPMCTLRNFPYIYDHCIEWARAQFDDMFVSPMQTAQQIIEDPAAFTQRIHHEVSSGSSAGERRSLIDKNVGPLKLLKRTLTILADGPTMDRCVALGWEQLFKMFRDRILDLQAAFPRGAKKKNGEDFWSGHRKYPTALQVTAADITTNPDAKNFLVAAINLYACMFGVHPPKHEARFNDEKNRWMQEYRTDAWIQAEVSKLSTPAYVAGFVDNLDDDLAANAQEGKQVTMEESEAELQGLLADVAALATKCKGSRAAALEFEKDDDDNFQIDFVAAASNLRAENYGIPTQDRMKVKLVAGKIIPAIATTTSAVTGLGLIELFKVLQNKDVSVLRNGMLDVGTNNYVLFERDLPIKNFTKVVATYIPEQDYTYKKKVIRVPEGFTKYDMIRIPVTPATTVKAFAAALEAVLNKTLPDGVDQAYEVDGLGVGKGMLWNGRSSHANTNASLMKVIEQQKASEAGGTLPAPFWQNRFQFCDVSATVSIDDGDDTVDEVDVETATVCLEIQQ

[3] = molecular target: AMP-activated protein kinase, AMPK (Homo sapiens) (UniProt P54646+O43741+P54619+Q9UGJ0+Q9Y478+Q13131+Q9UGI9); experiment: AMP-dependent Kinase enzyme assay. An in vitro enzyme assay that detects ADP turnover that is directly proportional to AMPK activity. This uses naive AMPK that is activated during the assay with MK-8722; format: functional; settings: 30 µM
[4] = molecular target: Sialic acid-binding Ig-like lectin 9 (Homo sapiens) (UniProt Q9Y336); experiment: Hs-Siglec9 ALPHAscreen SOP 20170721; settings: 10 µM
Sequence of Sialic acid-binding Ig-like lectin 9 (Homo sapiens) (Q9Y336 whole entry): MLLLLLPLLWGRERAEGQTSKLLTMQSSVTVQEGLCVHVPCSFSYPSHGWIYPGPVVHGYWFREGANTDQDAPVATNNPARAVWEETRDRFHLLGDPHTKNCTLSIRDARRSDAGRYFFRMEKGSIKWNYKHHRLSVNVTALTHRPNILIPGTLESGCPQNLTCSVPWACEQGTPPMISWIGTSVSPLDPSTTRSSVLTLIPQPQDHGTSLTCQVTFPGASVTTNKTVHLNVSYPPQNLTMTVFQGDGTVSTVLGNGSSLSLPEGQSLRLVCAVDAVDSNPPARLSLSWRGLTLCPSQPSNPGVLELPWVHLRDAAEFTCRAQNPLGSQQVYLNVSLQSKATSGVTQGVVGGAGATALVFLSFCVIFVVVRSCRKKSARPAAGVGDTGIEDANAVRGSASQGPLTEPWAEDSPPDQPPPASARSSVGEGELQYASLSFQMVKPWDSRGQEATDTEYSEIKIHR

Trypanosoma cruzi = experiment: Trypanosoma cruzi phosphomannomutase and mannose-1-phosphate guanylyltransferase assay; format: functional; settings: 10 µM
[5] = molecular target: T2, Arginase-2, mitochondrial (Homo sapiens) (UniProt P78540); experiment: in vitro enzyme assay to detect the production of urea directly proportional to the activity of Arginase II; format: functional; settings: 33.3 µM; also: in the data most compounds retested in dose-response had high values
T2 sequence (whole entry): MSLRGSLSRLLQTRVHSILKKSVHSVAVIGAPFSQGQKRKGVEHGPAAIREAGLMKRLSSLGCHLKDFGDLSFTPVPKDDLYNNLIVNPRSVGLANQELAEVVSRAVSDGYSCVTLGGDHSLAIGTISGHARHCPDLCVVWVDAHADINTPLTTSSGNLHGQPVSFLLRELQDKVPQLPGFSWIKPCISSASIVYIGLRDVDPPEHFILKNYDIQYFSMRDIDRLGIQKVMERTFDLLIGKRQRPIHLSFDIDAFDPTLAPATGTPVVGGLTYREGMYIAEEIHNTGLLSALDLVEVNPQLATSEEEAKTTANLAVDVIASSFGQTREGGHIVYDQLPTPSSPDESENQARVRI

[6] = molecular target: T3, Proteasome subunit beta (Trypanosoma cruzi) (UniProt O96673); experiment: Trypanosoma cruzi proteasome chymotrypsin-like activity (TcProtChymo) assay.; also: in the data most compounds retested in dose-response had high values; format: functional; settings: 9.37 µM
T3 sequence (whole entry): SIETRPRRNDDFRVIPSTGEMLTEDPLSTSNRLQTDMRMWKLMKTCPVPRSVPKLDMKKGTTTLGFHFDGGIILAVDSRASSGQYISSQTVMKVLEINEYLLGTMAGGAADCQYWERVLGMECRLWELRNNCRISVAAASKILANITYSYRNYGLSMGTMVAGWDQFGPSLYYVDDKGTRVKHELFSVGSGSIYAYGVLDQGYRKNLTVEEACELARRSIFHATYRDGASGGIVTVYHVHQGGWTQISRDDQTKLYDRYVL

Homo sapiens = species: Homo sapiens; experiment: To identify inhibition of the IFN signalling (Jak-Stat) pathway via expression of an eGFP reporter gene under the control of an IFN-stimulated response element (ISRE) containing MxA promoter.; format: functional; settings: 30 µM
[7] = molecular target: T4, Tyrosyl-tRNA synthetase, putative (Trypanosoma cruzi (strain CL Brener)) (UniProt Q4DSP6); experiment: Trypanosoma cruzi tyrosyl tRNA synthetase (TcYRS) _High Tyrosine SOP; format: functional; settings: 30 µM; also: in the data most compounds retested in dose-response had high values
T4 sequence (whole entry): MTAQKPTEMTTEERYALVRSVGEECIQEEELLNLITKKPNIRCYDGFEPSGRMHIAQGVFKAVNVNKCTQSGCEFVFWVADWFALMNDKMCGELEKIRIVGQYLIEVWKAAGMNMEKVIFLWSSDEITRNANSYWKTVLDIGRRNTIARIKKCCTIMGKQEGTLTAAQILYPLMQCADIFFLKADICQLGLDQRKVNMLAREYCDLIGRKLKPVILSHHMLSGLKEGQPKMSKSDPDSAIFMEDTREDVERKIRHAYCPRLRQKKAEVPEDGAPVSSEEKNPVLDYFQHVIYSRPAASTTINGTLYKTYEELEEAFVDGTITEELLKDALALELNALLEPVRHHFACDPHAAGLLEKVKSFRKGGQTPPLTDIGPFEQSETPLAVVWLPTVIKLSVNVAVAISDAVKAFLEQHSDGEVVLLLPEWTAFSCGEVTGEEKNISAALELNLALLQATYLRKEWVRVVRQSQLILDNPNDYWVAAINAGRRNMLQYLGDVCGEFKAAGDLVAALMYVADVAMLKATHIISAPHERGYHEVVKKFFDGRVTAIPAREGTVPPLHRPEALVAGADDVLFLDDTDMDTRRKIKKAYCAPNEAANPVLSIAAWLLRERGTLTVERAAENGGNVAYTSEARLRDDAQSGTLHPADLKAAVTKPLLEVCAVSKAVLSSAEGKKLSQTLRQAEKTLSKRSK

[8] = molecular target: T4, Tyrosyl-tRNA synthetase, putative (Trypanosoma cruzi (strain CL Brener)); experiment: Trypanosoma cruzi tyrosyl tRNA synthetase (TcYRS) SOP; format: functional; settings: 30 µM
[9] = molecular target: Chromo domain-containing protein 1 (Saccharomyces cerevisiae (strain ATCC 204508 / S288c) (Baker's yeast)) (UniProt P32657); experiment: ScCHD-1 Enzyme Inhibition Assay; format: functional; settings: 30 µM; also: in the data most compounds retested in dose-response had high values
Sequence of Chromo domain-containing protein 1 (Saccharomyces cerevisiae (strain ATCC 204508 / S288c) (Baker's yeast)) (P32657 whole entry, the tested form may be a part): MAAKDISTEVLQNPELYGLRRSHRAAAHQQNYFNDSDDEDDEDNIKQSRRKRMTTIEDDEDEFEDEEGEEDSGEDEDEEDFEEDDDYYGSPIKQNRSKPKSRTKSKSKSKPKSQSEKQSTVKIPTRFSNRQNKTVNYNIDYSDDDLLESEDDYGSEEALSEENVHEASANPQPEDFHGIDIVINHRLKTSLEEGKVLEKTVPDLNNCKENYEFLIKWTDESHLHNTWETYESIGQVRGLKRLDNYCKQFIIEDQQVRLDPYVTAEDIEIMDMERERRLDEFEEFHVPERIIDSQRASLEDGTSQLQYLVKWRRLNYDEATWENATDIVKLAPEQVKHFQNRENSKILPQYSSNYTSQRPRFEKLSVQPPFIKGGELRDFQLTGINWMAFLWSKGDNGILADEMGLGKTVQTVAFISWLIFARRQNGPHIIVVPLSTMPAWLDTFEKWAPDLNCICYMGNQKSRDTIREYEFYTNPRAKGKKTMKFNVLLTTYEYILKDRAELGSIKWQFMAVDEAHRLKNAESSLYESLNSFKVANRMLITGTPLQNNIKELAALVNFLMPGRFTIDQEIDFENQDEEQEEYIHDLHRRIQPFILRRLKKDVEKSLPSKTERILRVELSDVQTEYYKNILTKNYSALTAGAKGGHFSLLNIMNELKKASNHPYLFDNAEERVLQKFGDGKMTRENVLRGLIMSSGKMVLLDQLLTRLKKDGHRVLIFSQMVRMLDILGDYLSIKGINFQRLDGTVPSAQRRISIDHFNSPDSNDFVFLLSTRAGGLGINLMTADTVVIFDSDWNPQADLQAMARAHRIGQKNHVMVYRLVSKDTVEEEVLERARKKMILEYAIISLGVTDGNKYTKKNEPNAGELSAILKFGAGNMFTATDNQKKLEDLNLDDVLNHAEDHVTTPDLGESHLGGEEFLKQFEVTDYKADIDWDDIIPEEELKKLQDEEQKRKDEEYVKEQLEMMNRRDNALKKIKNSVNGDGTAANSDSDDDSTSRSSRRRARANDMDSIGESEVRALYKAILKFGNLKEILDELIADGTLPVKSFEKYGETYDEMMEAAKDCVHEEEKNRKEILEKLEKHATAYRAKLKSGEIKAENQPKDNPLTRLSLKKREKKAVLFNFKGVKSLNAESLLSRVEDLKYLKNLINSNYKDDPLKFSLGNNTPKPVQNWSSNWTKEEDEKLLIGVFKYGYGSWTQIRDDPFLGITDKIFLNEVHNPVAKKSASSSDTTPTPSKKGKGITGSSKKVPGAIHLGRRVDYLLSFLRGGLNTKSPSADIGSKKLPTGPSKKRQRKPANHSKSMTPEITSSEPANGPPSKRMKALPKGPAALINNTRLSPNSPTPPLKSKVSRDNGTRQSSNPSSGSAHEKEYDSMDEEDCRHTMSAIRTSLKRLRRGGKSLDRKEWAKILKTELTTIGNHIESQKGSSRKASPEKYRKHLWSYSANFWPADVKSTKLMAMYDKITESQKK

| SMILES | Percent Effect [1] [%] | Percent Effect [2] [%] | Percent Effect [3] [%] | Percent Effect [4] [%] | Percent Effect (Trypanosoma cruzi) [%] | Percent Effect [5] [%] | Percent Effect [6] [%] | Percent Effect (Homo sapiens) [%] | Percent Effect [7] [%] | Percent Effect [8] [%] | Percent Effect [9] [%] |
| --- | --- | --- | --- | --- | --- | --- | --- | --- | --- | --- | --- |
| COc1ccccc1N1CCC(CNCc2cccc(OC)c2OC)C1 (centres undefined) | -3.66 | 10.8 | -14.2 | 3.03 | 6.51 | -13.6 | 7.75 | 18.9 | 13.3 | 23.5 | -8.44 |
| c1cncc(CN2CCc3ncnc(C4CCOC4)c3CC2)c1 (centres undefined) | 1.94 | 21.3 | 13.3 | -7 | -4.92 | 2.1 | 7.14 | 15.9 | 5.32 | 6.41 | -0.839 |
| Cc1nc2c(c(C)c1CC(=O)Nc1cccc(C#N)c1)c(=O)[nH]n2C | -5.36 | 7.79 | 0.36 | -4.8 | -4.8 | -1.9 | 10.8 | 16.6 | 2.86 | 2.35 | -19.9 |
| CCOc1ccccc1CSc1nnc(CC2CCS(=O)(=O)C2)n1C (centres undefined) | -2.9 | 2.7 | -1.67 | 1.02 | -3.42 | 1.74 | 9.19 | 5.04 | 3.23 | 11.1 | -8.57 |
